Rows were chosen to be rich in hits. Some 7.8% of all compounds tested hit in one or more screens of this group.
VACV mCherry inh: vaccinia inhibition (mCherry reporter); Potency, µM (series often up to 36.5 µM), inactives show top-dose activity change, negative = inhibition, hits mostly inhibitors; Vaccinia virus mCherry reporter infection, fluorescence; 310,000 compounds, 0.63% hits; calls by dose curve; tested in A549 cells; also: potency is read from the fitted curve at half-maximal effect; nearly all actives have a fitted effect of over 35% in size
Vaccinia Venus: vaccinia inhibition (Venus reporter) | Potency, µM (titrated, usually from 36.5 µM), without a hit: at the highest dose activity change, negative = inhibition, usual class: inhibitors | 330,000 compounds, 0.46% hits | Vaccinia virus Venus reporter expression, fluorescence; calls by dose curve; tested in A549 cells; also: potency is read from the fitted curve at half-maximal effect; nearly all actives have a fitted effect of over 30% in size
Marburg entry inh: inhibitors of Marburg virus binding or cell entry | Marburg virus pseudotyped entry inhibition, cell reporter | 300,000 compounds, 1.8% hits | Potency, µM (series often up to 37.8 µM), without a hit: at the highest dose activity change, negative = inhibition, most hits filed as inhibitors; calls by dose curve; tested in HEK293 cells; also: potency is read from the fitted curve at half-maximal effect
HCMV antiviral: inhibitors of human cytomegalovirus | HFF cells, HCMV-luciferase reporter, 72 h; stronger effect = lower value | activity change, negative = inhibition, % at 57.5 µM | 410,000 compounds, 4.5% hits; in the data active = activity change below about -60%; inconclusive = no clear call, values can overlap the other calls; inactive = above about -39%
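Two compound doses tested in HFFs infected with HCMV-luciferase, MOI 1 PFU/cell, 72 h at 37C. Lysate luminescence read with OneGlo; data normalized against buffer-only and 10uM Salinomycin inhibitor controls.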
HCV inh: blocks hepatitis C virus | Huh7.5.1 HCVcc-Cre infection, luciferase reporter, 44 h | Potency, µM (titrated, usually from 41.8 µM), inactives show top-dose activity change, negative = inhibition, hits mostly inhibitors | 340,000 compounds, 3.4% hits | AID 651820; active = well fitted inhibition curve with a large enough effect; inconclusive = small, poorly fitted or top-dose-only effect, or another doubt; inactive = no such curve, though single readings can be large or run the other way; also: potency is read from the fitted curve at half-maximal effect
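Seed cells (1,000/well) for 4 h; treat with compound and infect with HCVcc-Cre, moi about 0.5. Incubate 44 h, then detect luciferase activity.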
LASV entry inh: blocks Lassa virus binding to or entry into cells; 300,000 compounds, 1.2% hits; Lassa virus pseudotype entry inhibition, cell reporter; Potency, µM (titrated, usually from 37.9 µM), without a hit: at the top dose activity change, negative = inhibition, usual class: inhibitors; calls by dose curve; tested in HEK293 cells; also: potency is read from the fitted curve at half-maximal effect; nearly all actives have a fitted effect of over 50% in size
Numbers without * were called inactive; i = inactive; ? = inconclusive; . = no result shown; [ ] = remark or other dose. % is scaled to controls: 0 for no effect and ±100 for the full control effect.

SMILES	VACV mCherry inh	Vaccinia Venus	Marburg entry inh	HCMV antiviral	HCV inh	LASV entry inh
Cc1ccc(-c2nnc(SCC(=O)N/N=C/c3c(C)nn(-c4ccccc4)c3C)n2-c2ccc(C)cc2)cc1	37%	-1%	?	-39	-3%	7.1µM*
COc1cccc(CNC(=O)CN2C(=O)CSc3c2c(C)nn3-c2ccccc2)c1OC	1%	2%	.	-15	.	-26%[46.1 µM]
CCOC(=O)c1c(C)[nH]c(C)c1S(=O)(=O)N1CCCC(C(=O)N2CCN(c3cccc(Cl)c3)CC2)C1 (stereo not given)	?	?	.	-73*	.	?
COC(=O)/C=C/C(=O)Nc1cccc(C(F)(F)F)c1	?	?	?	-74*	8%	-10%
CC1=C(C(=O)Nc2ccccc2)C(c2cccs2)n2nc(SCc3ccccc3F)nc2N1 (stereo not given)	-11%	-16%	?	1	.	27%[46.1 µM]
CCOc1cc(-c2noc(CCCC(N)=O)n2)cc(Br)c1OC	.	.	13%	6	?	-2%
Cc1ccc(NC(=O)c2cc(-c3ccc4c(c3)OCO4)on2)cc1	-7%	-1%	1%	?	-6%	?
Cc1cccc(CNc2nc3cnc(-c4ccc(F)cc4)cc3n2C)c1	.	.	.	-3	.	.
CCS(=O)(=O)N1CCC(C(=O)NCCC(C)C)CC1	-6%	-12%	.	-17	.	-19%[46.1 µM]
CCc1ccccc1-n1cnc2cc(C(=O)NC3CCCCCC3)ccc21	-16%	-8%	.	0	.	-2%[46.1 µM]
CCc1ccccc1N=C1S/C(=C/c2ccccc2OCC(=O)N2CCOCC2)C(=O)N1C	?	?	-29%	-39	?	15µM*
Nc1ccc(N=Nc2ccccc2)c(N)n1	-13%	-15%	-7%	-102*	2%[8.37 µM]	?
CCCCOC(=O)c1ccc(NC(=S)NC(=O)c2c(Br)c(C)nn2C)cc1	i	0%	?	-64*	?	4%
COc1ccc(-c2noc(-c3nnn(-c4ccc(C)cc4C)c3C)n2)cc1	2%	3%	.	10	.	1%[46.1 µM]
COc1ccccc1Oc1ccc(Oc2ccccc2OC)cc1	?	4%	10µM*	-19	-5%	?
Cc1ccc(-n2nnc(C(=O)Nc3cc(F)ccc3F)c2C)cc1F	-22%	-22%	1%[46.1 µM]	83	.	?
COc1ccc(NC(=S)NNC(=S)Nc2cccc(C(F)(F)F)c2)cc1	?	-19%[7.34 µM]	?	-76*	?	?
CC(c1ccccc1)N1C(=O)c2ccc(C(=O)Nc3ccccc3C(=O)O)cc2C1=O (stereo not given)	.	.	.	-80*	-1%	.
Cc1nnc(NC(=O)c2nc(S(=O)(=O)Cc3ccccc3C)ncc2Cl)s1	.	.	.	-102*	?	.
CC1(C)S[C@@H]2[C@H](NC(=O)COc3ccccc3)C(=O)N2C1C(=O)OCC1CCCCC1 (stereo not given in full)	i	-6%	.	-5	7%	.
Cc1ccc(CNC(=O)C(=O)Nc2c3c(nn2-c2ccc(F)cc2)CSC3)cc1	?	?	.	-13	.	27%[46.1 µM]
Cc1sc(N/N=C/c2cccs2)nc1-c1ccccc1	-24%	-13%	7.9µM*	?	?	?
CC(=O)OC1(c2ccccc2)CCN(C)CC1(C)C (stereo not given)	.	.	.	-80*	15%	.
O=C(NCCc1ccc(Cl)cc1)c1cccn1-c1nnc(N2CCCC2)s1	-16%	-10%	.	0	.	4%[46.1 µM]
Cc1cc(-c2csc(NC(=O)c3ccc(S(=O)(=O)N(C)C)cc3)n2)c(C)n1-c1ccccc1	-4%	-13%	1.3µM*	-25	?	?
SMILES	VACV mCherry inh	Vaccinia Venus	Marburg entry inh	HCMV antiviral	HCV inh	LASV entry inh
COc1cccc(NC(=O)CC(=O)Nc2ccc3nc4n(c(=O)c3c2)CCCCC4)c1	-9%	-9%	4%[46.1 µM]	-72*	.	16%[46.1 µM]
COc1ccc(C2=NOC(Cn3nc(C(=O)NCc4ccc(C)cc4)cc3-c3ccccc3)C2)cc1 (stereo not given)	-12%	-19%	.	-35	8.9µM*	.
COc1ccccc1N1CCN(c2nc3ccc(C)cc3n3nnnc23)CC1	-6%	0%	.	-32	.	-5%[46.1 µM]
Cc1ccc(CSc2nnc(-n3c(=O)c(C#N)cc4c(=O)n5cc(C)ccc5nc43)s2)cc1	7%	4%	-29%[46.1 µM]	-5	.	24%[46.1 µM]
COc1ccc(-c2c(C)[nH]n3c(=O)c(Cc4ccccc4)c(C)nc23)cc1	?	?	?	-88*	-16%	?
CC[C@H]1OC(=O)[C@H](C)C(=O)[C@H](C)[C@@H](O[C@@H]2O[C@H](C)C[C@H](N(C)C)[C@H]2O)[C@](C)(OC)C[C@@H](C)C(=O)[C@H](C)[C@H]2N(CCCCn3cnc(-c4cccnc4)c3)C(=O)O[C@]12C	-14%	-8%	.	.	.	.
COc1cccc(-c2csc(N3CCN(C(=S)Nc4ccccc4)CC3)n2)c1	-20%	-15%	21%	-8	-19%	-10%
COc1cc(-c2cnc3ccccc3c2)cc2c1OCCN(C(=O)Cn1nccc1C)C2	-4%	-1%	.	.	.	.
COc1ccc(OCc2nc(C#N)c(NCc3ccccc3Cl)o2)cc1	-9%	-2%	5%[46.1 µM]	-31	.	-24%[46.1 µM]
COc1ccc(-c2c(C)nn3c(NC4CCCC4)cc(C)nc23)cc1OC	.	.	.	?	10µM*	.
Cc1ccc(NC(=O)c2cc(C)nn2-c2ccccc2)cc1	-12%	-12%	?	-33	-6%	8%[46.1 µM]
C=CCOC(=O)N[C@H](c1cccc(OC)c1)[C@H](C)C=CCC(=O)OC	.	.	15%[14.2 µM]	.	.	?
Cc1cc(NCCCn2ccnc2)n2nc(C)c(-c3ccc(Cl)cc3)c2n1	.	.	?	-38	10µM*	-10%
Cc1cc(C(=O)COC(=O)c2ccc3c(c2)OCO3)c(C)n1Cc1cccs1	.	.	-26%	-19	-8%	?
CC(=O)c1ccc(N2CCC(c3cc(-c4ccc(Cl)cc4)n[nH]3)CC2)c([N+](=O)[O-])c1	.	.	-28%	.	?	-21%
O=C(Cn1ncc2c3ccccc3n(Cc3ccccc3)c2c1=O)N1CCN(c2ncccn2)CC1	.	.	?	.	10µM*	?
CCc1cccc(N2C(=O)CSC23C(=O)Nc2ccccc23)c1 (stereo not given)	-2%	9%	.	11	.	15%[46.1 µM]
O=C(Nc1ccc(N2CCN(C(=O)c3ccccc3)CC2)cc1)c1cccs1	i	-5%	-2%[46.1 µM]	74	2%	?
CCOc1ccc(N(CC(=O)Nc2ccc(OC)cc2)S(=O)(=O)c2ccc(Cl)cc2)cc1	-12%	4%	.	4	.	-12%[46.1 µM]
COc1cccc(N2CCN(c3ccc(S(=O)(=O)N4CCN(C)CC4)cc3[N+](=O)[O-])CC2)c1	-30%	-29%	?	-38	?	?
COC(=O)c1c(NC(=S)NN2CCN(C)CC2)sc2c1CCC(C)C2 (stereo not given)	-20%	-15%	?	14	2.8µM*	?
CC1(CCc2ccc(O)cc2)NC(=O)NC1=O (stereo not given)	i	-5%	-19%	27	20%	11%
Cc1ccc(Cl)cc1N1CCN(C(=O)c2cc3c(=O)n(C)c4ccccc4c3n2C)CC1	?	-25%	.	-79*	20%	.
CCOc1ccc(CCNC(=O)c2ccc(-n3c(C)cc4c3CCCC4)cc2)cc1OCC	?	?	.	-85*	.	?
O=C(Nc1ccc(Br)cc1)c1cccc(OC(=S)N2CCOCC2)c1	i	-15%	?	-77*	8.9µM*	?
O=C(Nc1ccc(Cl)cc1)C1CCC(CNS(=O)(=O)c2ccc(Br)s2)CC1 (stereo not given)	-28%	-27%	1%[46.1 µM]	15	.	1%[46.1 µM]

Bioassay records as filed in PubChem.
